# Results as given in ChEMBL document CHEMBL3988442, “University of Dundee, Small-Polar-MMV Screening Library” (2021).
# Hit rate of the full screen: of about 48,000 compounds, about 13,000 (27%) showed an effect of 50% or more. The list shows a part of the results.
# System: Wolbachia pipientis
# Assay: Anti-Wolbachia Cell-Based Screen
# Format: functional
# Design: scale not given: in the data most compounds retested in dose-response had high values
# Details: 5 µM
row,Compound,Percent Effect [%]
1,CCc1ncc2c(n1)CN(Cc1nc(-c3cccs3)no1)CC2,94.19
2,CCc1cnc(CN2C(=O)CC3(CCSC3)C2=O)o1 (configuration not stated),-1.105
3,CN(C)CCN1CCCC12CCCN(Cc1ccoc1)C2.O=C(O)C(F)(F)F.O=C(O)C(F)(F)F.O=C(O)C(F)(F)F (configuration not stated),19.5
4,c1csc(-c2noc(CC3CCCO3)n2)c1 (configuration not stated),5.637
5,COC[C@H]1CC[C@H]2[C@H](CCN2S(=O)(=O)Cc2ccccc2)O1,-8.908
6,COc1ccc2c(ccn2CCC(=O)Nc2ccc(C(N)=O)cc2)c1,111.4
7,Cc1cccc2sc(NC(=O)CN3CCCC(O)(CO)C3)nc12 (configuration not stated),-1.543
8,CC(NC(=O)N1CCN(c2cccs2)CC1)c1ccncc1 (configuration not stated),-4.876
9,O=C(NCc1cc[nH]n1)NCC(O)COc1cccc(F)c1 (configuration not stated),-0.04004
10,O=C(CCO)N1CCOC2(CCCN(C(=O)c3ccco3)C2)C1 (configuration not stated),-2.214
11,CCN(CC)C(=O)c1ccc(-n2ncc(C#N)c2N)cc1,113.8
12,CCOc1ccc(S(=O)(=O)NC(=O)c2c(C)noc2C(C)C)cc1,3.193
13,C=Cc1ccc(C(=O)N2CCCC(Nc3ccc(F)cc3)C2)cc1 (configuration not stated),-17.89
14,CS(=O)(=O)N1CCN(Cc2c(O)ccc3oc4c(c23)CCCC4)CC1,-24.14
15,Cc1cccc(COc2ccc(C(C)N)cc2)c1.Cl (configuration not stated),108.7
16,Cc1ccc(C(=O)N(C)Cc2c(C)noc2C)c(=O)[nH]1,0.555
17,O=C(NCc1cccc(F)c1)NC1CCCN(c2ncccn2)C1 (configuration not stated),12.98
18,Cc1nnsc1CN1C[C@H]2CC[C@@H]1CN(Cc1ccc(F)cc1)C2,24.86
19,COc1cccc(CC(C)NC(=O)c2ccc(CNC(C)=O)cc2)c1 (configuration not stated),-2.536
20,CN(CCCc1ccccc1)C(=O)c1cn2c(n1)CNCC2,13.8
21,CN1CCOC(C(=O)N2CCC3(CCCCC3)C2)C1 (configuration not stated),13.97
22,CN(C)CCN1CC(C(=O)N2CCC(c3cccc(O)c3)CC2)CC1=O (configuration not stated),-14.83
23,COc1ccc(C(=O)N2Cc3cc(C)ccc3OCC2CN(C)C)cc1.Cl (configuration not stated),72.78
24,CN(Cc1ccccc1)CC(O)Cn1cnc2ccsc2c1=O (configuration not stated),-0.02665
25,Cc1cc(-c2cc(N)c(=O)n(CC(=O)NC3CCCCC3)n2)c(C)o1,117.4
26,CN(CC1CCN(c2ccccc2)C1)c1ccc(Cn2ccnc2)cn1 (configuration not stated),-14.61

row,Compound,Percent Effect [%]
1,CC1CN(CC(=O)Nc2nncs2)CCN1c1nccs1 (configuration not stated),-0.151
2,Cc1noc(CS(=O)(=O)C/C=C/c2ccccc2)n1,-7.047
3,COCCC(=O)NCCn1nc(C2CCNC2)c2cccnc21.Cl (configuration not stated),104.9
4,CC1c2cc(F)ccc2CCN1CCS(=O)(=O)C(C)C (configuration not stated),14
5,CC(C)COCCC(=O)NCCC(=O)N1CCN(c2ccccn2)CC1,140.4
6,CCc1nccn1-c1cncc(C2CCCN2CC(=O)N2CCCC2)n1 (configuration not stated),115.3
7,O=C(C1CC=CC1)N1CCc2ncnc(-c3ccncc3)c2CC1,8.097
8,CCS(=O)(=O)N1CCC(Nc2ccc(C#N)cc2F)CC1,19.57
9,Cc1cc(NCC(=O)NCC(F)(F)F)nc(-c2ccncc2)n1,6.905
10,CNC(=O)C1CCC2(CCN(c3ncc(C)cn3)CC2)CO1 (configuration not stated),-6.735
11,COc1cc(N2CCCC(c3nccn3Cc3cccnc3)C2)ncn1 (configuration not stated),-16.56
12,CC(C)[C@@H]1CN(c2ccc(C(F)(F)F)cn2)C[C@H]1NS(C)(=O)=O,-16.11
13,CC(C)c1nc(CN2CCOCC2)cs1,0.6364
14,COc1ccsc1C(=O)N1CCCN(Cc2cscn2)CC1,127
15,O=C(C1=CCCC1)N1C[C@H](Oc2cccnc2)[C@H]2OCCC[C@H]21,9.91
16,Cc1nc(N2CCN(C(=O)c3ccccc3)CC2)c2cnn(C)c2n1,113.9
17,F[C@@H]1CN(CC2CC2)C[C@@H]1OCc1nc2ncccc2[nH]1,-13.13
18,O=C(Nc1ccccc1OCCc1ccccn1)N1CCOCC1,129.1
19,Cc1nc2c(C#N)cnn2c(C)c1CCC(=O)N(C)C1CC1,-17.24
20,CC(=O)N1CCN(C(=O)CNc2ccc3sccc3c2)CC1,-10.18
21,CC(=O)N[C@H](C)c1c(-c2ccc(Cl)cc2)noc1C(=O)O,-1.378
22,COCCN(C)C(=O)c1ccc2onc(-c3coc(C)n3)c2c1,3.529
23,Cc1cnn(CC2CN(c3ncnc4c3CCC4)CCO2)c1 (configuration not stated),-34.52
24,N#Cc1cnc(NCc2cccc(C(=O)N3CCCC3)c2)c(Cl)c1,-5.94
25,CC(NC(=O)c1cc(Br)c2c(c1)OCCO2)C(N)=O (configuration not stated),-7.344
26,O=C(Nc1ccccn1)NC1CCN(c2ccccc2OC(F)F)C1 (configuration not stated),-25.38
